# Reference: the supplement of paper PMC10646978
# ± gives the standard deviation.
# Assays:
# Details in all cases: modulator concentration 10 µM
# [1] = tested on: RAW-Dual (murine macrophage reporter line); experiment: NF-kB reporter (SEAP) activity fold change vs agonist alone; higher = enhanced NF-kB activity
# How it was run: (§1)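 Compound reached 10 μM final in each well by pin transfer, onto RAW-Dual murine macrophage reporter cells seeded at 50 000 per well in 384-well plates. After 1 hour at 37 °C, the cells were stimulated overnight with a PRR agonist. SEAP in the supernatant was read with QUANTI-Blue at 620 nm absorbance for NF-κB, and Lucia luciferase was read with QUANTI-Luc luminescence for IRF. Each signal was turned into fold change against the mean agonist-only control on the same plate, and two replicate plates were averaged with propagated errors.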
# [2] = tested on: RAW-Dual (murine macrophage reporter line); experiment: IRF reporter (Lucia luciferase) activity fold change vs agonist alone; higher = enhanced IRF activity
# How it was run: as §1
# [3] = tested on: RAW-Dual (murine macrophage reporter line); experiment: viability score (confluency relative to resting cells, overnight) (fraction); higher = more viable, active = viable (0.7 or more)
# How it was run: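 In 384-well plates, RAW-Dual macrophages received compound at a final 10 μM overnight. Two confluency masks were then made with IncuCyte software from IncuCyte images of all imaged wells. The viability score is defined as confluency relative to resting cells. Passing the cutoff required both masks to lie above 70% of resting cells.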
# [4] = agonist: CpG ODN 1826 0.5 ug/mL
SMILES,"NF-kB reporter [1, 4]",NF-kB reporter ([1]; agonist: LPS 0.1 ug/mL),NF-kB reporter ([1]; agonist: MPLA […]),IRF reporter ([2]; agonist: 3'3'-cGAMP 10 ug/mL),IRF reporter ([2]; agonist: LPS 0.1 ug/mL),IRF reporter ([2]; agonist: MPLA […]),viability score [3]
COc1cc(Br)c(C=C(C#N)c2nn(-c3ccccc3)c(N)c2C#N)cc1OC,1.25 ± 0.1,1.09 ± 0.08,1.07 ± 0.1,0.936 ± 0.025,1.25 ± 0.24,1.18 ± 0.25,1.01 (active)
CCN(CC)c1ccc(C=Nn2nnnc2N)c(O)c1,1.01 ± 0.078,0.869 ± 0.1,1.13 ± 0.11,0.942 ± 0.039,1.06 ± 0.13,1.44 ± 0.29,0.955 (active)
Br.CCCCn1c(=N)n(CC(=O)OC)c2ccccc21,1.13 ± 0.1,0.957 ± 0.081,1.05 ± 0.059,0.955 ± 0.055,1 ± 0.055,1.15 ± 0.15,0.999 (active)
O=C(NC(=S)c1c(-c2ccccc2)cc2ccccn12)c1ccccc1,0.746 ± 0.058,0.786 ± 0.038,0.883 ± 0.078,0.516 ± 0.03,1.18 ± 0.086,1.36 ± 0.18,1.01 (active)
Cc1ccc(C(=O)NC(Oc2ccc3ccccc3c2)C(Br)(Br)Br)cc1 (stereo not drawn),0.799 ± 0.045,1.02 ± 0.092,0.86 ± 0.053,0.598 ± 0.047,1.51 ± 0.12,1.27 ± 0.14,0.998 (active)
COc1c(-c2ccc3cc(NS(C)(=O)=O)ccc3c2)cc(-n2ccc(=O)[nH]c2=O)cc1C(C)(C)C,0.43 ± 0.1,1.02 ± 0.056,0.827 ± 0.093,0.774 ± 0.043,1.2 ± 0.29,1.2 ± 0.15,1.01 (active)
O=C(NCCN1CCN(c2ccc(Cl)cc2)CC1)c1cnccn1,0.974 ± 0.076,0.967 ± 0.086,1 ± 0.03,0.982 ± 0.049,1.01 ± 0.055,0.919 ± 0.097,0.998 (active)
C=C1CCN([C@H](C)[C@](O)(Cn2cncn2)c2ccc(F)cc2F)CC1,1.21 ± 0.12,0.941 ± 0.11,0.986 ± 0.095,1.19 ± 0.054,1.73 ± 0.16,1.3 ± 0.15,0.134 (inactive)
O=C(Nc1cc(N2CCN(Cc3ccccc3)CC2)ncn1)c1ccc2ccccc2n1,0.528 ± 0.04,0.984 ± 0.077,0.846 ± 0.036,0.94 ± 0.049,1.07 ± 0.067,1.24 ± 0.23,1.01 (active)
COc1ccc(CCN(C)CCCC(C#N)(c2ccc(OC)c(OC)c2)C(C)C)cc1OC.Cl (stereo not drawn),0.742 ± 0.21,1.02 ± 0.25,1.12 ± 0.082,0.572 ± 0.018,1.32 ± 0.26,1.27 ± 0.12,0.977 (active)
COC(=O)C1=C(C)NC(=Cc2c(F)cccc2Cl)C1=O,0.944 ± 0.17,0.966 ± 0.077,0.963 ± 0.11,0.876 ± 0.023,1.23 ± 0.19,1.13 ± 0.16,0.985 (active)
CN(C)CCCN1c2ccccc2Sc2ccccc21.Cl,0.791 ± 0.075,0.956 ± 0.12,1.25 ± 0.054,0.719 ± 0.051,0.994 ± 0.07,0.798 ± 0.069,0.534 (inactive)
O=[N+]([O-])c1cc(C(F)(F)F)ccc1N1CCN(CC=Cc2ccccc2)CC1,0.915 ± 0.078,1.07 ± 0.099,0.985 ± 0.071,0.976 ± 0.036,1.47 ± 0.24,1.14 ± 0.12,1.01 (active)
COc1ccc(-c2coc3cc(O)cc(O)c3c2=O)cc1,1.87 ± 0.54,1.27 ± 0.083,1.73 ± 0.13,0.919 ± 0.071,1.32 ± 0.18,1.37 ± 0.14,0.623 (inactive)
